{"source": "PubChem BioAssay (NCATS)", "key": {"[1]": {"biological_target": "Cytochrome P450 1A2 (Homo sapiens) (UniProt P05177)", "sequence (P05177 whole entry, looked up)": "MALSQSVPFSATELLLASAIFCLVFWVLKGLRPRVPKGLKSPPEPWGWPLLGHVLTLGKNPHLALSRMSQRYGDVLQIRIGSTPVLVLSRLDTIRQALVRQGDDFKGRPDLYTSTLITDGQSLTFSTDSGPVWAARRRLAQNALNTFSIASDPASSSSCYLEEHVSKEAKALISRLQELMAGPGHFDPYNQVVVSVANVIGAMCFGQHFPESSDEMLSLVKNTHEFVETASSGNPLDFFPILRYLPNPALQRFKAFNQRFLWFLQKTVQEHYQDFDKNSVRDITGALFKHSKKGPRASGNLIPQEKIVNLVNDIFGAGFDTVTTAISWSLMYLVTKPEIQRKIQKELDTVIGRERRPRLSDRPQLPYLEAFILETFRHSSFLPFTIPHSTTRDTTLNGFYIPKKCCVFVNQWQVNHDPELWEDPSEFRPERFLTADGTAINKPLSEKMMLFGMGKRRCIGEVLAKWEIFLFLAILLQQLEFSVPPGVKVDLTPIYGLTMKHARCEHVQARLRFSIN", "assay": "p450-cyp1a2 (AID 410; calls by dose curve; note: potency is the fitted concentration of half-maximal effect)", "how_it_was_run": "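Inhibition was calculated relative to 57 uM furafylline (full inhibition). The reaction used human CYP1A2 at 20nM with Luciferin-ME at its Km, 100uM, driven by an NADPH-regenerating system for 60 min at room temperature.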"}, "[2]": {"biological_target": "Glucocorticoid receptor (Homo sapiens) (UniProt P04150)", "sequence (P04150 whole entry, looked up, the tested form may be a part)": "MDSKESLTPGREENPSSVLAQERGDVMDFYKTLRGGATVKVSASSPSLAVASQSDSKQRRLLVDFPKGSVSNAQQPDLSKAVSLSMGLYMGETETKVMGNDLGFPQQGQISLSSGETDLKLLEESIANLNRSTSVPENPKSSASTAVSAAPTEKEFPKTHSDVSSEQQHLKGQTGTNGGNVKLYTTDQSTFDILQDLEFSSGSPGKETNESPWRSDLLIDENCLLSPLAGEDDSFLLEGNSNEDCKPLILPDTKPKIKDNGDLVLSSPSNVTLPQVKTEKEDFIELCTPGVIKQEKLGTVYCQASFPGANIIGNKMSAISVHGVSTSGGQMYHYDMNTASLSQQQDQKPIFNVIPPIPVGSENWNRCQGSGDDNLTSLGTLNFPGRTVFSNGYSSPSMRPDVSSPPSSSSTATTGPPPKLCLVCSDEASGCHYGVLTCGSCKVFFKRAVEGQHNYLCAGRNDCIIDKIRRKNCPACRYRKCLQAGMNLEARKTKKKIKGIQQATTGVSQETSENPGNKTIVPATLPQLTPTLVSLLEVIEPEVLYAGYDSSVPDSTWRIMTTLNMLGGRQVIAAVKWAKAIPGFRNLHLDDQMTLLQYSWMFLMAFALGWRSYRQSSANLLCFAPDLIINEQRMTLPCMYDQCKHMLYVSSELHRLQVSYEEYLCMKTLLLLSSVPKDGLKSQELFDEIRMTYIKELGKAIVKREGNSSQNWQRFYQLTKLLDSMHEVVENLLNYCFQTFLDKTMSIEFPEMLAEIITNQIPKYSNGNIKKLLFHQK", "assay": "GR-GFP Redistribution (AID 450;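 active = compounds whose dose series gives a full or clear partial fitted curve of increased nuclear translocation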; note: potency is the fitted concentration of half-maximal effect)", "conditions": "U2OS GR-GFP nuclear translocation, laser cytometry, 2 h"}, "[3]": {"biological_target": "Glucocorticoid receptor (Homo sapiens) (UniProt P04150)", "assay": "GR-EFC Redistribution (AID 451; calls by dose curve; note: potency is the fitted concentration of half-maximal effect)", "conditions": "CHO-K1 GR-EFC translocation, beta-gal luminescence, 2 h", "how_it_was_run": "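CHO-K1 cells expressing nuclear EA and GR-ED fragments of b-gal; compounds titrated up to 46 uM final, 2 h at 37 C. GR nuclear translocation read as complemented b-gal luminescence after 1 h RT detection.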"}, "[4]": {"biological_target": "Mitogen-activated protein kinase 10 (Mus musculus) (UniProt Q61831)", "assay": "JNK3 AlphaScreen Assay (AID 530; active = well fitted curve in either direction with a large enough effect, not every such curve was filed as active;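 note: kinase came from lysate of stimulated human HepG2 cells; signal reports phosphorylation of biotinylated GST-cJun 1-79 at Ser73 with 10 µM ATP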)", "how_it_was_run": "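qHTS format: compounds tested as titrations against IL-1beta/TNF-alpha-activated HepG2 lysate JNK3 with biotin-GST-cJun substrate and 10 uM ATP at room temperature. Loss of anti-phospho-cJun AlphaScreen signal indicates inhibition.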"}, "[5]": {"biological_target": "3',5'-cyclic-AMP phosphodiesterase 4B (Homo sapiens) (UniProt Q07343)", "sequence (Q07343 whole entry, looked up)": "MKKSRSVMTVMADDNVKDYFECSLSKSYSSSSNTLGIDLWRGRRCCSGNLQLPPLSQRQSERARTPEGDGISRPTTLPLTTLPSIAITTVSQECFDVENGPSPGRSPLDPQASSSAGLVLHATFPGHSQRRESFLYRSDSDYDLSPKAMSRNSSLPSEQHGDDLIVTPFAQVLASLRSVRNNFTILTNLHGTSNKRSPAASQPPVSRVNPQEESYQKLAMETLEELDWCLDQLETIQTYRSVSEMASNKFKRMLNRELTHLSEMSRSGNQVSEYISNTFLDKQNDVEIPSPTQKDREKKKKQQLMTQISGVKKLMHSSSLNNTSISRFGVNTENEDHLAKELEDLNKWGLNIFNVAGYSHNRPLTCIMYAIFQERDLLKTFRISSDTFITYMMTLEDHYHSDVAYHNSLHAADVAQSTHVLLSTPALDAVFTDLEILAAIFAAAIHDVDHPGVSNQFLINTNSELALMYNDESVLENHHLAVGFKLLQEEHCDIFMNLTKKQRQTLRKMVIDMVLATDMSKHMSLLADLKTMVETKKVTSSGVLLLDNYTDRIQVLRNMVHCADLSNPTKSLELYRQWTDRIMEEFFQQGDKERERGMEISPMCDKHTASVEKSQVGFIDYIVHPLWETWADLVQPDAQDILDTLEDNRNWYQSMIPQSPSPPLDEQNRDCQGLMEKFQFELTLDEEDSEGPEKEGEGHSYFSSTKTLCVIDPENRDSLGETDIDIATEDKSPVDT", "assay": "qHTS Assay for Inhibitors of PDE-IV (AID 607; active = well fitted activation curve with a large enough effect in the main read-out, with a control signal flat, not every such curve was filed as active)", "how_it_was_run": "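The readout is membrane depolarisation from a cAMP-sensing CNG channel, detected with a potential dye at ex 535/em 590. Cells were HEK293-derived (endogenous PDE-IV) at 1000 cells/well, titrated up to 22.9 uM final.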"}, "[6]": {"assay": "qHTS Assay for Lipid Storage Modulators (AID 1519; calls by dose curve)", "conditions": "Drosophila S3 cells, BODIPY lipid droplet/cell ratio, laser cytometry, cells loaded with oleic acid", "how_it_was_run": "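Cells seeded at 5,000 per well were treated with compounds over a concentration series and loaded with oleic acid (400 uM, as added). Lipid droplet fluorescence (488 nm excitation, 500-530 nm channel) was read by laser-scanning cytometry and normalized to 20 uM Triacsin C.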"}, "[7]": {"biological_target": "Ubiquitin carboxyl-terminal hydrolase 1 (Homo sapiens) (UniProt O94782)", "sequence (O94782 whole entry, looked up)": "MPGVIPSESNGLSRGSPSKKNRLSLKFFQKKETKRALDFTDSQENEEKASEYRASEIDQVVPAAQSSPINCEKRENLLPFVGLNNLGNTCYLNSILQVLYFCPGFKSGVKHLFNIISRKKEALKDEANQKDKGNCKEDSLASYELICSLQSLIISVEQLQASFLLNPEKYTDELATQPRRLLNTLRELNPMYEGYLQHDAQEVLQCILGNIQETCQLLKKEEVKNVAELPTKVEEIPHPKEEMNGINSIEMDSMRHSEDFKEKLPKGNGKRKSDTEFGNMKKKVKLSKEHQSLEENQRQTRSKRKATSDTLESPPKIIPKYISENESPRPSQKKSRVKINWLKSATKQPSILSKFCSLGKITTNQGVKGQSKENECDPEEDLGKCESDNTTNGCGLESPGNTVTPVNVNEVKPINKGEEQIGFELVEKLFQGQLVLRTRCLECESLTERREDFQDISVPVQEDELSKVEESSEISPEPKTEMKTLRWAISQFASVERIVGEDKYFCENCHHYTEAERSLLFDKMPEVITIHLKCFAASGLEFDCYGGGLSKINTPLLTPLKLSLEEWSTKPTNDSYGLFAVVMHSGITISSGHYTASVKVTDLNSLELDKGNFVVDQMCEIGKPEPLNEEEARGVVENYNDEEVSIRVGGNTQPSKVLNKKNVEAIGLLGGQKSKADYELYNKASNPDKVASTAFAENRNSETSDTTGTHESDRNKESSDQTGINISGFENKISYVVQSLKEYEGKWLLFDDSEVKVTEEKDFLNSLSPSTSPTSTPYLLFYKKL", "assay": "Inhibitors of USP1/UAF1: Pilot qHTS (AID 504865);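 note: rhodamine fluorescence freed from ubiquitin-rhodamine substrate followed over time; top concentration of the series differs between compounds; nearly all actives have a fitted effect of over 35% in size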", "how_it_was_run": "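USP1/UAF1 complex (1nM) preincubated with compound 15 min at room temperature, then Ub-Rho substrate (150nM final) added. Fluorescence read kinetically at 480/540 nm, 6 reads every 60 seconds. Buffer: 50mM HEPES pH 7.8, 0.5mM EDTA, 0.1 mg/ml BSA, 1mM TCEP, 0.01% Tween-20.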"}, "[8]": {"biological_target": "DNA dC->dU-editing enzyme APOBEC-3G (Homo sapiens) (UniProt Q9HC16)", "sequence (Q9HC16 whole entry, looked up)": "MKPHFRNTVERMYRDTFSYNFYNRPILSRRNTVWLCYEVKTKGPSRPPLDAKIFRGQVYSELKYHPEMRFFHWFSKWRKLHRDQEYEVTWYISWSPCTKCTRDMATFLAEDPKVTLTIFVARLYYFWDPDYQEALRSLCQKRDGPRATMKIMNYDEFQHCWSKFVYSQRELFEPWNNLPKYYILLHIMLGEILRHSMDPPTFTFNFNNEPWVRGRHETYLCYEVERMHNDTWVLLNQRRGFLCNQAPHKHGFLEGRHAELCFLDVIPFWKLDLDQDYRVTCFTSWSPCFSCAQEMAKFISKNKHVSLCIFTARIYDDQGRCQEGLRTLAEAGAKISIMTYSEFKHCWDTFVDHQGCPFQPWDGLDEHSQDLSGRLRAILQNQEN", "assay": "qHTS for inhibitors of Vif-A3G interactions: Validation (AID 588379)", "how_it_was_run": "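HeLa cells stably expressing Vif and A3G-eYFP, 700 cells/well, incubated overnight at 37 deg C, then exposed to compound overnight at 37 deg C. Inhibition of Vif-mediated degradation read as increased yellow fluorescence (Ex 488/Em 500-530) by laser-scanning cytometry.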"}, "[9]": {"assay": "Primary qHTS for small molecule stabilizers of the endoplasmic reticulum resident proteome: Secreted ER Calcium Modulated Protein (SERCaMP) assay (AID 1508630)", "how_it_was_run": "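GLuc-SERCaMP-expressing SH-SY5Y cells, pretreated 16 h with compound, are challenged with thapsigargin to empty ER calcium stores; after 4 h, coelenterazine is added directly to the medium and luminescence is imaged.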"}, "[10]": {"biological_target": "Cytochrome P450 3A4 (Homo sapiens) (UniProt P08684)", "sequence (P08684 whole entry, looked up)": "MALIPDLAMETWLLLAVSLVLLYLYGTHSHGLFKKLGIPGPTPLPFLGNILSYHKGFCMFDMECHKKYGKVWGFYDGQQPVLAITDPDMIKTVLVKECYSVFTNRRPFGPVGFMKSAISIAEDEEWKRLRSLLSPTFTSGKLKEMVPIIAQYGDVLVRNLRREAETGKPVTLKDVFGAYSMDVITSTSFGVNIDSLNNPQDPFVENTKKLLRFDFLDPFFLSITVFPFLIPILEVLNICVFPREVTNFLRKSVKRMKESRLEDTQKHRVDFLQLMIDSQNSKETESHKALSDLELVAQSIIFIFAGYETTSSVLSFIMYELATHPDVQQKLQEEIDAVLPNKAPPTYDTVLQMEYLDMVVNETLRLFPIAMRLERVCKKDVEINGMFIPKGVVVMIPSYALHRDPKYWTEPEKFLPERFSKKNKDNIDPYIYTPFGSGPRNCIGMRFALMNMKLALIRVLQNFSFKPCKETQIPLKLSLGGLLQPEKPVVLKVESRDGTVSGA", "assay": "qHTS Assay for Inhibitors and Substrates of Cytochrome P450 3A4 (AID 884); note: potency is the fitted concentration of half-maximal effect; nearly all actives have a fitted effect of over 50% in size", "how_it_was_run": "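20 nM human CYP3A4 with 25 uM Luciferin-PPXE (at KM) in 200 mM KPO4, preincubated 10 min with compound; NADPH regeneration started a 60 min RT reaction. Luciferin detected by luminescence, normalized to 57 uM ketoconazole as full inhibition.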"}, "[11]": {"biological_target": "Cytochrome P450 3A4 (Homo sapiens) (UniProt P08684)", "assay": "qHTS Assay for Activators of Cytochrome P450 3A4 (AID 885); note: nearly all actives have a fitted effect of over 65% in size", "how_it_was_run": "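Steps: enzyme/substrate mix dispensed; compound added, 10 min RT; NADPH regeneration solution added, 60 min RT; luciferin detection buffer stops reaction; 20 min later luminescence measured.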"}, "[12]": {"biological_target": "Cytochrome P450 2D6 (Homo sapiens) (UniProt P10635)", "sequence (P10635 whole entry, looked up)": "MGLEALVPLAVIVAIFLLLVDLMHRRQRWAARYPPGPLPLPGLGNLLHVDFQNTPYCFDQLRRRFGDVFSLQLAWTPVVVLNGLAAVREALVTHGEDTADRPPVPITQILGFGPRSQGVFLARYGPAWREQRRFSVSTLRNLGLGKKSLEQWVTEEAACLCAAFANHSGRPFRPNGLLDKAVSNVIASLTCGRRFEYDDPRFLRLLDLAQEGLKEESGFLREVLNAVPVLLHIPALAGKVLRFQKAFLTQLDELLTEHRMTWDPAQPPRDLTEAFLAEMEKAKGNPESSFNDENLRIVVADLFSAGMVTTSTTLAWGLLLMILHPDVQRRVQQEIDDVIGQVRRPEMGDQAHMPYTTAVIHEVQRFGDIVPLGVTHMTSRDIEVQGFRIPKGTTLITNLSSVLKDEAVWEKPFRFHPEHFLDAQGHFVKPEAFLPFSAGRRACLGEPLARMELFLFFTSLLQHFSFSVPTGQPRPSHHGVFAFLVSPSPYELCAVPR", "assay": "qHTS Assay for Inhibitors and Substrates of Cytochrome P450 2D6 (AID 891); note: potency is the fitted concentration of half-maximal effect; nearly all actives have a fitted effect of over 60% in size", "how_it_was_run": "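Human CYP2D6 (5 nM) with 30 uM Luciferin-ME EGE (at Km) in 100 mM KPO4, compound preincubated 10 min, then NADPH regeneration system for 60 min at room temperature. Luciferin read by luminescence; normalized to 1.43 uM quinidine.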"}, "[13]": {"biological_target": "Cytochrome P450 2C19 (Homo sapiens) (UniProt P33261)", "sequence (P33261 whole entry, looked up)": "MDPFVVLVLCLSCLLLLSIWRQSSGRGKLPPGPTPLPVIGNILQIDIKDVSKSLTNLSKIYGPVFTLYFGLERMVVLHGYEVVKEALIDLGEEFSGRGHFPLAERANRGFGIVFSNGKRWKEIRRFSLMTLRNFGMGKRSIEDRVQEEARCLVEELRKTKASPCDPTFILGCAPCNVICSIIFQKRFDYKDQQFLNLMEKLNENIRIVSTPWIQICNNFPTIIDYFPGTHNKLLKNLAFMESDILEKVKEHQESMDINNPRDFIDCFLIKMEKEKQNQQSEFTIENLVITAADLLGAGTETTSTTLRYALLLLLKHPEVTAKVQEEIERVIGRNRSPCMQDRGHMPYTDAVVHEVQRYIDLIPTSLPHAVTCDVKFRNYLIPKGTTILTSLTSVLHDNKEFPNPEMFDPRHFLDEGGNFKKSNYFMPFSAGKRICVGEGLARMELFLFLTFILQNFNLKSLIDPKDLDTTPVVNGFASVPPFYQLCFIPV", "assay": "qHTS Assay for Inhibitors and Substrates of Cytochrome P450 2C19 (AID 899); note: potency is the fitted concentration of half-maximal effect; nearly all actives have a fitted effect of over 60% in size", "how_it_was_run": "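5 nM human CYP2C19 with 10uM Luciferin-H EGE (at KM) in 50mM KPO4, compound preincubated 10 min at 37C, then NADPH regeneration for 60 min at 37C. Luciferin read by luminescence after detection reagent; normalized to 57uM ketoconazole as full inhibition.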"}}, "note": "Records with an inconclusive call do not appear. Where a call stands in place of a potency, no number is given. Calls of active or inactive are those of the source. Unless noted, calls come from the whole dose curve; as a rule, active = well fitted curve in the direction sought with a large enough effect; inconclusive = small, poorly fitted or top-dose-only effect, or another doubt; inactive = no such curve, though single readings can be large; an effect the other way counts as inactive or inconclusive.", "data": [{"smiles": "CN1CCN(CCc2ccc(Cl)c(Cl)c2)CC1", "values": [{"measurement": "Potency", "setting": "[1]", "value": "25.1 µM (active)"}, {"measurement": "Potency", "setting": "[2]", "value": "> 46 µM (inactive)"}, {"measurement": "Potency", "setting": "[3]", "value": "> 46 µM (inactive)"}, {"measurement": "Potency", "setting": "[4]", "value": "inactive"}, {"measurement": "Potency", "setting": "[5]", "value": "inactive"}, {"measurement": "activity change, negative = inhibition", "setting": "[6]; at 57.5 µM (top of the series)", "value": "-0.655% (inactive)"}, {"measurement": "max response", "setting": "[6]; measured here: cell count channel max response", "value": -14.6, "unit": "%"}, {"measurement": "max response", "setting": "[6]; measured here: lipid channel max response", "value": -12.9, "unit": "%"}, {"measurement": "Potency", "setting": "[7]", "value": "inactive"}, {"measurement": "Potency", "setting": "[8]", "value": "inactive"}, {"measurement": "Potency", "setting": "[9]", "value": "inactive"}]}, {"smiles": "CC[N+]1(C)C2CCC1CC(OC(=O)[C@H]1CCC(C(=O)OC3CC4CCC(C3)[N+]4(C)CC)(c3ccccc3)c3ccccc31)C2", "note": "(stereo partly drawn)", "values": [{"measurement": "Potency", "setting": "[9]", "value": "inactive"}]}, {"smiles": "C[C@@](N)(C(=O)O)[C@@H]1C[C@@H]1C(=O)O", "values": [{"measurement": "Potency", "setting": "[9]", "value": "inactive"}]}, {"smiles": "c1ccc(N2CCN(CCCOc3ccc4c(c3)OCO4)CC2)cc1", "values": [{"measurement": "Potency", "setting": "[1]", "value": "12.6 µM (active)"}, {"measurement": "Potency", "setting": "[2]", "value": "> 46 µM (inactive)"}, {"measurement": "Potency", "setting": "[3]", "value": "> 46 µM (inactive)"}, {"measurement": "Potency", "setting": "[4]", "value": "inactive"}, {"measurement": "Potency", "setting": "[10]", "value": "3.16 µM (active)"}, {"measurement": "Potency", "setting": "[11]", "value": "inactive"}, {"measurement": "Potency", "setting": "[12]", "value": "0.126 µM (active)"}, {"measurement": "Potency", "setting": "[13]", "value": "5.01 µM (active)"}, {"measurement": "Potency", "setting": "[7]", "value": "inactive"}, {"measurement": "Potency", "setting": "[8]", "value": "inactive"}, {"measurement": "Potency", "setting": "[9]", "value": "inactive"}]}, {"smiles": "CCCCCCCC/C=C\\C/C=C\\C/C=C\\CCCC(=O)O", "values": [{"measurement": "activity change, negative = inhibition", "setting": "[9]", "value": "18.3% [at 3.88 µM] (inactive)"}]}, {"smiles": "CCCCCCN(CCCCCC)C(=O)Cc1c(-c2ccc(Cl)cc2)[nH]c2ccc(Cl)cc12", "values": [{"measurement": "Potency", "setting": "[1]", "value": "31.6 µM (active)"}, {"measurement": "Potency", "setting": "[2]", "value": "> 46 µM (inactive)"}, {"measurement": "Potency", "setting": "[3]", "value": "> 46 µM (inactive)"}, {"measurement": "Potency", "setting": "[4]", "value": "inactive"}, {"measurement": "Potency", "setting": "[5]", "value": "inactive"}, {"measurement": "Potency", "setting": "[11]", "value": "inactive"}, {"measurement": "Potency", "setting": "[8]", "value": "inactive"}, {"measurement": "Potency", "setting": "[9]", "value": "inactive"}]}]}
